# Test results from PubChem BioAssay (Tox21).
# “And” between values parts separate entries of the source, which are not always exact repeats. Equal entries are not always repeated. Records with an inconclusive call do not appear. A call without a number means that no potency is given here. The source holds several records for some structures; these can differ, active in one and inactive in another. The source made the active and inactive calls. The call rests on the fitted dose curve; in most records, active means well fitted cell-killing curve with a large enough effect in the repeat runs; inconclusive means weak or mixed curves, or effect the other way; inactive means flat fitted curve, though single readings scatter.
# Experiment: Human pregnane X receptor (PXR) small molecule agonists, qHTS cell viability counter screen (AID 1346977); further: nearly all actives have a fitted effect of over 50% in size
# Conditions: PXR-Luc HepG2 viability, CellTiter-Fluor, 24 h; series mostly up to 92.4 µM; activity change, negative = cytotoxicity: at the top concentration
# Text: U.S. Tox21 Program National Center for Advancing Translational Sciences [NCATS] NIH Chemical Genomics Center [NCGC] U.S. Environmental Protection Agency [EPA] National Institutes of Environmental Health Sciences [NIEHS] National Toxicology Program [NTP] U.S. Food and Drug Administration [FDA] Tox21 Assay Overview: The human pregnane X receptor (hPXR) regulates the expression of several drug metabolizing enzymes and induction of these proteins is a major mechanism for developing drug resistance in cancer. One such key enzyme catalyzing the drug metabolism is cytochrome P450 3A4 (CYP3A4). Changes in CYP3A4 expression affect drug metabolism, thereby reducing the therapeutic efficacy and altering toxicological response to a drug and which finally causes adverse drug interaction. To screen Tox21 libraries for compounds that activate hPXR-mediated CYP3A4 gene expression, PXR-Luc HepG2 cells were used. Also cytotoxicity of the compounds was tested in parallel by measuring the cell viability using CellTiter-Fluor assay system in the same wells.
# Tox21 Assay Protocol Summary: PXR-Luc HepG2 cells were dispensed at 2,000 per well in 5uL of assay medium containing 5% charcoal-stripped FBS into white solid bottom 1536-well plates (Corning Life Sciences, Corning, NY) using a Multidrop Combi (Thermo Scientific, Waltham, MA) dispenser. The assay plates were incubated at 37 C and 5% CO2 for 5hr, and then 23nL of compounds dissolved in DMSO and positive control were transferred using a Pintool station (Wako, San Diego, CA). The assay plates were incubated at 37C and 5% CO2 for 24hr. For cytotoxicity read, after 23hr incubation at 37C, 1uL CellTiter-Fluor reagent (Promega Corporation, Madison, WI) was added to each well of the assay plates using Flying Reagent Dispenser (FRD, Aurora Discovery, San Diego, CA). After 1hr incubation at 37C and 5% CO2, the fluorescence signal was quantified using a ViewLux plate reader (PerkinElmer, Shelton, CT).
# Potency means the concentration at half of the fitted maximal effect.
SMILES,Potency,"activity change, negative = cytotoxicity"
C/C=C(C)/C=C/C=C(C)C,inactive,
Cc1ccc(N)c(S(=O)(=O)O)c1,inactive,
OCC#CCO,inactive,
CC1=C(/C=C/C(C)=C/C=C/C(C)=C/CO)C(C)(C)CCC1,,-17.4% (inactive)
NC(=O)NNc1ccccc1,inactive,
CCCCCCC(C)(C)S,inactive,
CCC(=O)O,inactive,
COC(=O)Nc1nc2ccc(Sc3ccccc3)cc2[nH]1,inactive,
CC(=O)Nc1ccc(C(=O)O)cc1,inactive,
CC(C)(N=C=O)c1cccc(C(C)(C)N=C=O)c1,inactive,
C=C1C2CCC(C2)C1(C)C (stereo not given),inactive,
C=C(C)C(=O)OCC(CC)(COC(=O)C(=C)C)COC(=O)C(=C)C,inactive,
CC1(C)O[C@@H]2C[C@H]3[C@@H]4C[C@H](F)C5=CC(=O)CC[C@]5(C)[C@H]4[C@@H](O)C[C@]3(C)[C@]2(C(=O)CO)O1,inactive,
O=S(=O)(O)c1cc(S(=O)(=O)O)c2c(N=Nc3ccccc3)c(O)ccc2c1,39.8 µM (active) and 54.5 µM (active),
Nc1c(S(=O)(=O)O)cc(Br)c2c1C(=O)c1ccccc1C2=O,31.3 µM (active) and 27.3 µM (active),
CNC[C@H](O)[C@@H](O)[C@H](O)[C@H](O)CO,inactive,
CCCCCCCCCCCCN,inactive and 30.6 µM (active),
C=C(C)C(=O)OCCCCCC,inactive,
CC(C)NCC(O)COc1cccc2ccccc12 (stereo not given),39.8 µM (active),
CCCCC(CC)COC(=O)/C=C\C(=O)OCC(CC)CCCC (stereo not given),inactive,

SMILES,Potency,"activity change, negative = cytotoxicity"
CCOC(=O)/C=C\C(=O)OCC,inactive,
CC#C[C@]1(O)CC[C@H]2[C@@H]3CCC4=CC(=O)CCC4=C3[C@@H](c3ccc(N(C)C)cc3)C[C@@]21C,,-5.1% [at 42.5 µM] (inactive)
c1ccc2ccccc2c1,inactive,
CS(=O)(=O)c1ccc([C@@H](O)[C@@H](CO)NC(=O)C(Cl)Cl)cc1,inactive,
O=C1N=C(O)CN1/N=C/c1ccc(-c2ccc([N+](=O)[O-])cc2)o1,27.3 µM (active) and 23.7 µM (active),
CCOC(=O)C1OC1c1ccccc1 (stereo not given),inactive,
NCCNCCNCCNCCN,inactive,
CCCCCCCCC,inactive,
OCC1CCCO1 (stereo not given),inactive,
C=C(C)C(=O)OCCCCCCCCCCCC,inactive,
Cc1cc(NS(=O)(=O)c2ccc(N)cc2)no1,inactive,
Oc1ccc2ccccc2c1N=Nc1ccccc1,27.3 µM (active) and 30.6 µM (active),
Oc1ccc2ccccc2c1,inactive,
CN(CCOc1ccc(CC2SC(=O)NC2=O)cc1)c1ccccn1 (stereo not given),,0.118% [at 42.5 µM] (inactive)
O=Nc1ccc(O)cc1,,0.847% (inactive)
CCCCCCCCCC(=O)O,inactive,
CC[Si](OC(C)=O)(OC(C)=O)OC(C)=O,inactive,
CCCCNC(N)=O,inactive,
Cn1c([N+](=O)[O-])cnc1COC(N)=O,inactive,
CC(C)Cc1ccccc1,inactive,
